Activity calls are given as the source filed them.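 Rule for the calls, unless noted: active = inhibition of the reporter signal at or above 50%; inactive = inhibition below 50%.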
Columns and labels:
[1] = inhibitors of TNFa-induced NFkB p65 translocation, primary screen, imaging, HUVEC, MLSMR starter and 10KST1 sets (AID 438;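 active = inhibition above 20% together with a positive visual image hit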;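 note: compound added about 3h40 before a 20 min TNFalpha stimulation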;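 for inhibition: signal is the nuclear over cytoplasmic p65 intensity ratio per well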); settings: HUVEC TNFa-induced p65 nuclear translocation; cell count: measured here: nuclei count (cytotoxicity indicator), at 2.08 µM; inhibition: at 2 µM, stronger effect = higher value, 0% TNFa-plus-vehicle, 100% no-TNFa wells
[2] = reduction of polyQ htt aggregates in cells – imaging, exon1htt(103Q)mCFP cells, high-content imaging, primary screen (AID 483;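 active = visual image review flags a hit and inhibition of aggregation exceeds 20%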;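 note: compound exposure lasted 3 days before fixation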;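 for nuclei count: percent of the per-plate median nuclei count of sample wells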); settings: exon1htt(103Q)mCFP cell line, aggregate imaging, at 2 µM; inhibition of aggregation: stronger effect = higher value; nuclei count: measured here: cell count, toxicity
[3] = endothelial E-selectin expression blockers – imaging, HUVEC, immunofluorescence, MLSMR starter and 10KST1 sets, primary screen (AID 487;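 active = visually confirmed hit in the image check and inhibition above 20%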;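 for inhibition: signal is fraction of cell area covered by stained E-selectin grains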;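 for nuclei count: 100% = median nuclei count of all wells on the same plate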); settings: HUVEC TNFalpha-induced E-selectin immunofluorescence imaging, at 2 µM; inhibition: stronger effect = higher value; nuclei count: measured here: cell number, toxicity
[4] = target: Voltage-gated potassium channel subunit beta-2 (Rattus norvegicus) (UniProt P62483); assay: inhibitors of rat Kvbeta2 reductase activity – biochemical, NADPH fluorescence, primary screen (AID 622;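 active = fluorescence slope higher than the sample average by over 3 SD, cut at about -0.22 in these data, passing the limit was not always enough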;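 note: slope of raw intensity against log time taken from 70 to 1610 s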); settings: recombinant KvBeta, 4-cyanobenzaldehyde reduction, at 10 µM, stronger effect = higher value
[5] = target: Voltage-gated potassium channel subunit beta-2 (Rattus norvegicus) (UniProt P62483); assay: enhancers of rat Kvbeta2 NADPH turnover – biochemical, NADPH fluorescence, primary screen (AID 623;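 active = NADPH fluorescence slope more negative than the mean of all samples by about 3 SD, 99.7% confidence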;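 note: fluorescence intensity change per second fitted from 20 to 320 s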); settings: Recombinant KvBeta, NADPH fluorescence decrease slope, 10 min; at 10 µM; stronger effect = lower value
[6] = target: Alpha-2C adrenergic receptor (Homo sapiens) (UniProt P18825); assay: compounds altering alpha2C-coupled GIRK flux – cell-based, HEK293 alpha2C/GIRK1/2, thallium flux, primary screen (AID 624;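 active = fluorescence slope after compound addition differing from the mean of all screened samples at 99.7% confidence, in either direction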;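 note: slope of fluorescence ratio to pre-addition baseline per second over 15 to 24 s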); settings: thallium flux BTC fluorescence, at 10 µM, actives lie on both sides
[7] = blockers of RIG-like receptor reporter activation – cell-based, Sendai virus stimulus, luciferase, 10K MLSCN set, TLR/RLR signaling modifier project, primary screen (AID 602276;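 active = inhibition at or above 50% at 10 µM; inactive = inhibition below 50%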;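 note: firefly luciferase from ISG56 promoter only with Renilla not read in this screen; 0% = Sendai virus plus DMSO and 100% = medium plus DMSO without virus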); settings: HEK293 RL24 IRF3 luciferase reporter, at 10 µM, stronger effect = higher value
[8] = TLR3 IRF3 reporter activation blockers – cell-based, poly I:C stimulus, luciferase, 10K MLSCN set, primary screen (AID 602277); settings: HEK293-TLR3 RL24 IRF3 luciferase reporter, at 10 µM, stronger effect = higher value

Chain of Voltage-gated potassium channel subunit beta-2 (Rattus norvegicus) (P62483 whole entry, looked up): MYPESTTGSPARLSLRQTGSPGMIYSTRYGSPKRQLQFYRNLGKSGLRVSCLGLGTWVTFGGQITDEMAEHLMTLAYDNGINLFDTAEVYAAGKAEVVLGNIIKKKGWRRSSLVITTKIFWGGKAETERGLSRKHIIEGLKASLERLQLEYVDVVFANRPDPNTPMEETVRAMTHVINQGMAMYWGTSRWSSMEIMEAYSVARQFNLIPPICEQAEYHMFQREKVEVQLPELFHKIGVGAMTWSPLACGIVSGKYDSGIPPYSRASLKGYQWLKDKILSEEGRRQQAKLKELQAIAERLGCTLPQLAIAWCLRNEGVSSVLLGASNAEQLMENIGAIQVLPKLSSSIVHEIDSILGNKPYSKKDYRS
Chain of Alpha-2C adrenergic receptor (Homo sapiens) (P18825 whole entry, looked up): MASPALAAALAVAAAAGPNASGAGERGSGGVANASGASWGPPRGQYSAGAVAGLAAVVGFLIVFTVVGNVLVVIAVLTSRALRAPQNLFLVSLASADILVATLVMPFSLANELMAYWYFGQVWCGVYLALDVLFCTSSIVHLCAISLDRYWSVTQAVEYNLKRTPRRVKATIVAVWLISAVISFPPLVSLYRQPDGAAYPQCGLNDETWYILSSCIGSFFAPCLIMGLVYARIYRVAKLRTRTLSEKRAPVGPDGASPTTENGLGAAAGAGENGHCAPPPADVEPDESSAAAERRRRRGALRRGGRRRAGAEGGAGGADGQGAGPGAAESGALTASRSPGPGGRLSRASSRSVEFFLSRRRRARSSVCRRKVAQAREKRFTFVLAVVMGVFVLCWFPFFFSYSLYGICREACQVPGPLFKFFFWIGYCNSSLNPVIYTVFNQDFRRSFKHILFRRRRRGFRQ

| SMILES | cell count [1] | inhibition [1] | inhibition of aggregation [2] | nuclei count [2] [%] | inhibition [3] | nuclei count [3] [%] | fluorescence slope [4] | NADPH fluorescence slope [5] | slope [6] | inhibition [7] | inhibition [8] |
| --- | --- | --- | --- | --- | --- | --- | --- | --- | --- | --- | --- |
| O=C(Nc1nonc1NC(=O)C1CCCCC1)C1CCCCC1 | 396 | 10.2% (inactive) | -7.6% (inactive) | 108 | -71.5% (inactive) | 127 | -0.473 (inactive) | 3.9e-06 (inactive) | 0.00459 (inactive) | 13.6% (inactive) | 22.8% (inactive) |
| Cc1cccc(N2CCN(C(=O)C3CCCN(S(=O)(=O)c4c(C)noc4C)C3)CC2)c1C (stereo not drawn) | 599 | -2.3% (inactive) | -11.6% (inactive) | 102 | -85.1% (inactive) | 125 | -0.571 (inactive) | -2.7e-05 (inactive) | 0.00588 (inactive) | 8.68% (inactive) | 1.25% (inactive) |
| CCCCn1c(NCc2ccccc2O)nc2ccccc21 | 790 | -6.4% (inactive) | 14.4% (inactive) | 107 | -63% (inactive) | 120 | -0.567 (inactive) | -5.9e-06 (inactive) | 0.00728 (inactive) | 0.354% (inactive) | 25.3% (inactive) |
| O=C(COC(=O)CCC1CCCC1)Nc1ccc(Cl)cn1 | 429 | -4.8% (inactive) | -13.9% (inactive) | 115 | -27.8% (inactive) | 108 | -0.345 (inactive) | -5.6e-05 (inactive) | 0.00786 (inactive) | -6.45% (inactive) | 3.24% (inactive) |
| CSCCC(N=CC1=C(O)CC(C)(C)CC1=O)C(=O)O (stereo not drawn) | 405 | 1.8% (inactive) | -10.8% (inactive) | 104 | -0.2% (inactive) | 118 | -0.363 (inactive) | -4.2e-05 (inactive) | 0.00607 (inactive) | 15.3% (inactive) | 22.3% (inactive) |
| O=C1C(Cl)=C(N2CCCCC2)C(=O)N1c1ccccc1Cl | 450 | 4.4% (inactive) | -0.8% (inactive) | 105 | -57.1% (inactive) | 126 | -0.465 (inactive) | -0.000114 (inactive) | 0.00518 (inactive) | 16.8% (inactive) | 24.8% (inactive) |
| CC(=O)Nc1ccc(S(=O)(=O)Nc2nc3c(s2)CCCC3)cc1 | 638 | -2.1% (inactive) | 41.1% (inactive) | 95.3 | -46.9% (inactive) | 108 | -0.54 (inactive) | -4.4e-05 (inactive) | 0.00526 (inactive) | 5.19% (inactive) | -2.08% (inactive) |
| CCOc1ccccc1OCCCCN1CCCC1 | 608 | 10.2% (inactive) | 15.7% (inactive) | 100 | -99% (inactive) | 122 | -0.47 (inactive) | -5.2e-06 (inactive) | 0.00972 (active) | 7.96% (inactive) | 35.8% (inactive) |
| O=C(CSc1ncnc2c1cnn2-c1ccccc1)Nc1ccccc1 | 316 | 2.4% (inactive) | 8.4% (inactive) | 106 | -42% (inactive) | 115 | -0.493 (inactive) | -1.4e-05 (inactive) | 0.00569 (inactive) | 13.5% (inactive) | 23.8% (inactive) |
| COc1cc2c(cc1NCc1ccccn1)oc1ccccc12 | 304 | -1.5% (inactive) | 20.3% (inactive) | 66.4 | -27.9% (inactive) | 90.6 | -0.365 (inactive) | -4.6e-05 (inactive) | 0.00538 (inactive) | -24.8% (inactive) | -70.7% (inactive) |
| O=C(NCC1CCCO1)C1c2ccccc2C(=O)N1C1CCCCCC1 (stereo not drawn) | 445 | -9.2% (inactive) | -4.3% (inactive) | 101 | -38.3% (inactive) | 109 | -0.621 (inactive) | 2.7e-06 (inactive) | 0.00613 (inactive) | 11.3% (inactive) | 15.1% (inactive) |
| Cc1cc(C)n(C2=NS(=O)(=O)c3ccccc32)n1 | 343 | -2.4% (inactive) | 7.1% (inactive) | 92 | 70.9% (active) | 78.2 | -0.576 (inactive) | -1.6e-05 (inactive) | 0.00396 (inactive) | -8.5% (inactive) | -27.5% (inactive) |
| Cc1ccc(S(=O)(=O)N2CCCC2C(=O)OCc2nc3ccccc3s2)cc1 (stereo not drawn) | 459 | -1.1% (inactive) | 4.3% (inactive) | 116 | -89% (inactive) | 110 | -0.519 (inactive) | -5.7e-05 (inactive) | 0.00533 (inactive) | 8.31% (inactive) | 25.2% (inactive) |
| Cc1ccc(NC(=O)CSc2nnc(-c3ccncc3)n2C)cc1C | 822 | -13.9% (inactive) | 18.5% (inactive) | 85 | -44.4% (inactive) | 130 | -0.591 (inactive) | 4.1e-06 (inactive) | 0.00642 (inactive) | -15.3% (inactive) | -22.4% (inactive) |
| COC(=O)CN1C(=O)C(O)(CC(=O)c2ccc(Cl)cc2)c2ccccc21 (stereo not drawn) | 605 | -0.8% (inactive) | -5.5% (inactive) | 110 | -40.7% (inactive) | 102 | -0.372 (inactive) | 2.5e-05 (inactive) | 0.00594 (inactive) | 17.2% (inactive) | 36% (inactive) |
| COc1ccccc1N1CCN(C(=O)c2cc(C3CC3)on2)CC1 | 626 | -8.7% (inactive) | -1.6% (inactive) | 85.4 | 1.1% (inactive) | 95.8 | -0.607 (inactive) | -3.3e-05 (inactive) | 0.00629 (inactive) | -5.11% (inactive) | 26.8% (inactive) |
| O=c1[nH]c2ccc(Br)cc2c(-c2ccccc2)c1N1CCOCC1 | 728 | -8% (inactive) | -1.1% (inactive) | 88.6 | -12% (inactive) | 119 | -0.396 (inactive) | 2.9e-05 (inactive) | 0.00458 (inactive) | -7.49% (inactive) | -16.4% (inactive) |
| COc1ccccc1C(=O)N1CCN(C(=O)c2ccncc2)CC1 | 252 | 7.8% (inactive) | -2.8% (inactive) | 92.4 | 12.3% (inactive) | 76.2 | -0.515 (inactive) | -1.9e-05 (inactive) | 0.00571 (inactive) | 8.46% (inactive) | 6.89% (inactive) |
| O=C(CN1C(=O)CC(c2ccco2)Sc2ccccc21)Nc1ccccc1F (stereo not drawn) | 551 | -2.9% (inactive) | -3.5% (inactive) | 111 | -28.3% (inactive) | 110 | -0.588 (inactive) | 1.9e-05 (inactive) | 0.00681 (inactive) | 12.5% (inactive) | 15.3% (inactive) |
| CC1CCN(c2c(NCc3ccc(C(=O)N4c5ccccc5CC4C)cc3)c(=O)c2=O)CC1 (stereo not drawn) | 726 | -5.7% (inactive) | 31.5% (inactive) | 104 | -38.2% (inactive) | 105 | -0.572 (inactive) | -3.6e-05 (inactive) | 0.00643 (inactive) | 21.8% (inactive) | 45.8% (inactive) |
| O=C(Nc1ccccc1N1CCOCC1)c1ccc2ccccc2n1 | 589 | -21.6% (inactive) | -18.1% (inactive) | 92.8 | 17.1% (inactive) | 94.6 | -0.39 (inactive) | -4.7e-05 (inactive) | 0.00386 (inactive) | -13.5% (inactive) | -46% (inactive) |
| CCN(CC)c1ccc(-c2c(C#N)c(N)nc(OC)c2C#N)cc1 | 426 | -3.8% (inactive) | -21% (inactive) | 112 | -13.4% (inactive) | 113 | -0.0839 (inactive) | 5.4e-06 (inactive) | 0.00577 (inactive) | -0.552% (inactive) | 18.3% (inactive) |
| CCOC(=O)CN1CC23C=CC(O2)C(C(=O)Nc2ccc(OC)cc2OC)C3C1=O (stereo not drawn) | 563 | 8% (inactive) | 8.7% (inactive) | 81.1 | -54% (inactive) | 116 | -0.574 (inactive) | -1.5e-05 (inactive) | 0.00618 (inactive) | 8.81% (inactive) | 32% (inactive) |
| CCOC(=O)c1c(C)[nH]c(C)c1C(=O)COc1ccc(NC(=O)c2ccco2)cc1 | 426 | -10.7% (inactive) | 8.3% (inactive) | 102 | -423% (inactive) | 144 | -0.646 (inactive) | 1.7e-05 (inactive) | 0.00505 (inactive) | 14.6% (inactive) | 20.5% (inactive) |
| CSc1c(C#N)c(N)c(C#N)c2c1COC(C)(C)C2 | 723 | -2.6% (inactive) | -6.1% (inactive) | 83 | -34% (inactive) | 103 | -0.501 (inactive) | -4.2e-05 (inactive) | 0.00561 (inactive) | 17.3% (inactive) | 25.5% (inactive) |
| CN(Cc1ccccc1)C(=O)c1ccccc1NC(=O)c1ccco1 | 349 | -9.3% (inactive) | -4.5% (inactive) | 86 | -102% (inactive) | 130 | -0.333 (inactive) | -6e-05 (inactive) | 0.00495 (inactive) | -13.9% (inactive) | 98.1% (active) |
| CCc1nnc(SCc2cn3c(C)cc(C)nc3n2)n1N | 571 | -13.6% (inactive) | -13.3% (inactive) | 104 | 2.4% (inactive) | 143 | -0.284 (inactive) | -5.4e-06 (inactive) | 0.00669 (inactive) | -4.74% (inactive) | 4.52% (inactive) |
| O=c1c2ccccc2nc(SCc2nnc(-c3ccccc3Br)o2)n1-c1ccccc1 | 379 | 2.9% (inactive) | 5.3% (inactive) | 63.9 | -18.3% (inactive) | 104 | -0.573 (inactive) | -4.9e-05 (inactive) | 0.00444 (inactive) | 0.607% (inactive) | 1.7% (inactive) |

— PubChem BioAssay
